Assay [1] in a line: qHTS assay to identify small molecule antagonists of the vitamin D receptor (VDR) signaling pathway - cell viability counter screen (AID 743225). Also: nearly all actives have a fitted effect of over 50% in size. In outline: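 VDR-UAS-bla HEK 293T cells were plated and incubated 4 h at 37C, then dosed with compound plus 3 nM (final) 1-alpha,25-dihydroxyvitamin D3 for 16 h. After the 2 h beta-lactamase read, viability in the same wells was read as CellTiter-Glo luminescence after 30 min at room temperature.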

Assay [2] in a line: qHTS assay to identify small molecule agonists of the NFkB signaling pathway (AID 1159509; active = well fitted curve in the direction sought with a large enough effect in the signal ratio in the repeat runs, not every such curve was filed as active; the % refers to the signal ratio; also: series mostly up to about 61 µM). In outline:
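Beta-lactamase reporter assay run in quantitative high-throughput format on an NF-kB-responsive ME-180 line, with 5 hr compound treatment and a FRET-based blue/green fluorescence readout.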

The nature of assay [3]: qHTS assay to identify small molecule agonists of the NFkB signaling pathway - cell viability counter screen (AID 1159515; calls by dose curve; also: series mostly up to about 61 µM; nearly all actives have a fitted effect of over 55% in size). Put shortly: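 Parallel cytotoxicity counter screen in ME-180 cells carrying an NFkB-response-element beta-lactamase reporter, 2,000 cells/well. Compound exposure lasted 5 hr at 37 C, 5% CO2. Cell viability was quantified by CellTiter-Glo luminescence.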

A short description of assay [4]: qHTS assay to identify small molecule agonists of the endoplasmic reticulum stress response signaling pathway (AID 1159516; active = well fitted activation curve with a large enough effect in the signal ratio in the repeat runs, not every such curve was filed as active; the % refers to the signal ratio). In outline: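 Using a HeLa line with an ESRE-driven beta-lactamase gene, agonist activity was measured by FRET substrate fluorescence (460 and 530 nm emission) after cells were treated with compounds for 5 hr at 37 C and 5% CO2.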
Assay [5] is described as follows: qHTS assay to identify small molecule agonists of the endoplasmic reticulum stress response signaling pathway - cell viability counter screen (AID 1159517; calls by dose curve;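 also: HeLa cells carrying an ER stress response element beta-lactamase reporter; series mostly up to about 61 µM; nearly all actives have a fitted effect of over 50% in size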). Put shortly:
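After overnight attachment, ESRE-bla HeLa cells were treated with Tox21 library compounds for 5 hr. CellTiter-Glo luminescence, read 30 min post-addition at room temperature, reported viability.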

Assay [6] can be described thus: qHTS assay to identify small molecule antagonists of the retinoid-related orphan receptor gamma (ROR-gamma) signaling pathway - cell viability counter screen (AID 1159520). Also: nearly all actives have a fitted effect of over 50% in size. In outline:
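Cytotoxicity was read from cellular ATP (CellTiter-Glo luminescence) after 16 hr at 37 C with 1 uM doxycycline induction. The inducer was added 2 hr after compound transfer to Tet-on ROR gamma CHO cells.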

The nature of assay [7]: qHTS assay to identify small molecule agonists of the AP-1 signaling pathway - cell viability counter screen (AID 1159525; calls by dose curve; also: nearly all actives have a fitted effect of over 55% in size). Put shortly:
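Intracellular ATP by Cell Titer Glo luminescence (30 min, RT) in the same ME-180 AP-1-bla wells after the 5 h compound exposure at 37 °C. Normalised to tetra n-octyl ammonium bromide and DMSO controls.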

A short description of assay [8]: qHTS assay to identify small molecule agonists of the AP-1 signaling pathway (AID 1159526; calls by dose curve).
The target of assay [9] is Retinoic acid receptor RXR-alpha (Homo sapiens) (UniProt P19793). The assay is described as follows: qHTS assay to identify small molecule agonists of the RXR signaling pathway (AID 1159527; calls by dose curve; also: nearly all actives have a fitted effect of over 35% in size). Put shortly: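 GeneBLAzer RXR-alpha-UAS-bla HEK 293T cells in 2% charcoal-stripped FBS medium were exposed to compounds for 16 hr at 37 C in agonist mode. Beta-lactamase reporter read as 460/530 nm FRET ratio after 2 hr substrate loading.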

Assay [10] can be described thus: qHTS assay to identify small molecule agonists of the RXR signaling pathway - cell viability counter screen (AID 1159529). Also: series mostly up to about 77 µM; nearly all actives have a fitted effect of over 50% in size. Put shortly:
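RXR-alpha-UAS-bla HEK 293T cells in medium with 2% charcoal-stripped FBS were pre-incubated 5 hr, then compound-treated 16 hr at 37 C. Viability was read by CellTiter-Glo luminescence in the same wells as the beta-lactamase assay, with tetraoctyl ammonium bromide as positive control.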

The nature of assay [11]: qHTS assay to identify small molecule antagonists of the retinoid acid receptor (RAR) signaling pathway - cell viability counter screen (AID 1159551). Also: nearly all actives have a fitted effect of over 35% in size. Put shortly: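 ATP-based viability, C3RL4 cells, 6 h at 37 C with 1 uM final retinol co-added after compound; luminescence read 30 min post CellTiter-Glo, RT.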
Assay [12] in a line: qHTS assay to identify small molecule agonists of the retinoic acid receptor (RAR) signaling pathway (AID 1159553). In outline:
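Quantitative high-throughput format: the Tox21 10K library was tested on C3RL4 RARE-luciferase cells for 6 hr at 37 C and 5% CO2, with luminescence measured after a 30 min room-temperature reagent step.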

Assay [13] is described as follows: qHTS assay to identify small molecule antagonists of the estrogen related receptor (ERR) signaling pathway from Tox21 library - cell viability counter screen (AID 1224834). Also: nearly all actives have a fitted effect of over 30% in size. Also: potency is read from the fitted curve at half-maximal effect. Put shortly: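 Compounds in DMSO were pinned onto ERR cells that had been incubated for 6 h, and the plates were held at 37 C for 17.5 h. CellTiter-Fluor reagent was then added and fluorescence was measured after 30 min.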

Assay [14] deals with Nuclear receptor ROR-gamma (Homo sapiens) (UniProt P51449). The assay is described as follows: qHTS assay to identify small molecule antagonists of the retinoid-related orphan receptor gamma (ROR-gamma) signaling pathway (AID 1159521). Put shortly:
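Tet-on ROR-gamma CHO cells with ROR response element-luciferase reporter; compounds added 2 hr before 1 uM doxycycline induction, then 16 hr at 37 C. Antagonism scored as decreased ONE-Glo luminescence.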

The nature of assay [15]: qHTS assay to identify small molecule antagonists of the retinoic acid receptor (RAR) signaling pathway (AID 1159552; also: nearly all actives have a fitted effect of over 50% in size). Put shortly:
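Retinol signaling pathway inhibitors screened in C3RL4 RARE-luciferase reporter cells seeded overnight at 37 C, then compounds added with 1 uM (final) retinol as pathway substrate. After 6 hr at 37 C, luciferase luminescence read after 30 min at room temperature.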

Our source for the outcome and Potency values is PubChem BioAssay (Tox21).

Records with an inconclusive call do not appear. Values without a mark were called inactive. Active and inactive are the calls of the source. Unless noted, calls follow the shape of the dose curve; as a rule, active = well fitted curve in the direction sought with a large enough effect in the repeat runs; inconclusive = weak or mixed curves; inactive = no such curve, though single readings can be large; an effect the other way counts as inactive or inconclusive.

Chain of Retinoic acid receptor RXR-alpha (Homo sapiens) (P19793 whole entry, looked up): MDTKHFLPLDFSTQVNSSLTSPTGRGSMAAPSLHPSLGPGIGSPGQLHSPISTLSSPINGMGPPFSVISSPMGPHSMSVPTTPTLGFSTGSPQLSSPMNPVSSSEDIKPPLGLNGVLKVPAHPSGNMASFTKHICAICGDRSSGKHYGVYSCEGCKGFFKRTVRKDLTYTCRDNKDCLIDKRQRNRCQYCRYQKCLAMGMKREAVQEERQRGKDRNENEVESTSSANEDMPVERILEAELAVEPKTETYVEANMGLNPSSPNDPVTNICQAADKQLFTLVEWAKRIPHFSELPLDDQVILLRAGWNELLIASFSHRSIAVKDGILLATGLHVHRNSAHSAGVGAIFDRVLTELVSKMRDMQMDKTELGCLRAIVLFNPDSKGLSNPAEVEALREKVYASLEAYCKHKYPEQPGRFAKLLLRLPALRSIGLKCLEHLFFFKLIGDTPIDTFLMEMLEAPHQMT

`OC(c1ccccc1)(c1ccccc1)C1CCNCC1`: the compound was called inactive in [1], in assay [2], in assay [3], in assay [4] and in assay [8]. For the same compound, the Potency entry in [5], in assay [6], in assay [7], in assay [9], in assay [10] and in assay [11] was “inactive” throughout. Also, the Potency result in assay [12] and in assay [13] was “inactive” throughout.
As for `CC1(C(=O)Nc2ccc(O)c(Cl)c2Cl)CCCCC1`, the outcome in assay [2], in assay [3] and in assay [4] was inactive. The Potency result in assay [5], in assay [6], in assay [14] and in [11] was “inactive” in each case.
`Cc1cc(C)c(C(=O)P(=O)(C(=O)c2c(C)cc(C)cc2C)c2ccccc2)c(C)c1`: the outcome in [1], in assay [2], in assay [3], in assay [4] and in assay [8] was inactive. In addition, the Potency result in assay [5], in [6], in assay [7], in assay [10], in [11] and in assay [15] was “inactive” each time. The Potency entry in assay [12] and in assay [13] was “inactive” in each case.
Take `C#CCN1C(=O)COc2cc(F)c(N3C(=O)C4=C(CCCC4)C3=O)cc21`: the outcome in assay [2], in [3], in [4] and in assay [8] was inactive. For the same compound, the Potency entry in assay [5], in [6], in [7], in assay [9], in [10] and in assay [11] was “inactive” in each case. In addition, the Potency entry in assay [15], in assay [12] and in [13] was “inactive” each time.
Take `CC(Cl)(Cl)[N+](=O)[O-]`: the compound was called inactive in [2], in assay [3], in assay [4] and in assay [8]. Further, the Potency entry in [5], in assay [6], in assay [7], in assay [9], in assay [10] and in assay [11] was “inactive” throughout. For the same compound, the Potency entry in [15], in assay [12] and in [13] was “inactive” in each case.
As to `ClC(Cl)Br`, the compound was classed as inactive in assay [1], in [2], in assay [3], in assay [4] and in assay [8]. Moreover, the Potency entry in assay [5], in assay [6], in assay [7], in assay [10], in assay [11] and in assay [15] was “inactive” throughout. The Potency entry in [12] and in assay [13] was “inactive” each time.
In the case of `CCCCc1c(C)nc(NCC)[nH]c1=O`, the call in assay [1], in [2], in assay [3], in assay [4] and in assay [8] was inactive. Moreover, the Potency result in assay [5], in assay [6], in assay [7], in assay [9], in assay [10] and in assay [11] was “inactive” each time. In addition, the Potency entry in assay [13] is “inactive”.
In the case of `C[C@H]1CCC[C@H](O)CCCCCc2cc(O)cc(O)c2C(=O)O1`, the compound was classed as inactive in [1], in [2], in assay [3], in assay [4] and in assay [8]. Also, the Potency result in assay [5], in assay [6], in assay [7], in assay [9], in assay [11] and in assay [15] was “inactive” throughout. In assay [12], the Potency result was “inactive”. Besides, the Potency in assay [13] is 61.6 µM (active).
Regarding `C=CC1CC=CCC1` (stereo not drawn), the call in assay [2], in assay [3], in assay [4] and in [8] was inactive. Moreover, the Potency entry in assay [5], in assay [6], in assay [7], in [9], in assay [10] and in assay [11] was “inactive” each time. The Potency entry in [15], in assay [12] and in assay [13] was “inactive” throughout.
Turning to `ClC(Cl)C(Cl)Cl`, the outcome in assay [1], in [2], in assay [3], in assay [4] and in [8] was inactive. Moreover, the Potency result in [5], in [6], in assay [7], in assay [9], in [11] and in assay [15] was “inactive” each time. For the same compound, the Potency result in assay [12] and in assay [13] was “inactive” throughout.
